# Laboratory results: PubChem BioAssay
# Active and inactive are the calls of the source. Unless noted, the rule behind the calls is not given here.
# What was measured:
# [1] = system: Wnt5a (protein binding on small-molecule microarray); assay: small molecules binding Wnt5a protein – biophysical, small-molecule microarray, 635/667 nm fluorescence, primary screen (AID 1142); conditions: 635 nm fluorescence, higher = more signal;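 note: fluorescence read at 667 nm with signal to noise per printed feature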
# [2] = ATP-based viability of Huh7 replicon cells – cell-based, CellTiter-Glo luminescence, basal, 48 h, cytotoxicity control for HCV replication inhibitor project, primary screen (AID 1143); conditions: higher = more signal, called active from +8 up or from −8 down;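 note: Huh7 hepatoma cells carrying a hepatitis C replication reporter with no stimulus; test concentration not given here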
# [3] = Pseudomonas biofilm growth suppression – PAO1 strain, BacTiter-Glo luminescence, LB-PBS, primary screen (AID 1144); conditions: P. aeruginosa PAO1 biofilm, 12 h, higher = more signal
# [4] = basal CRE-LacZ reporter activity in PC12 – cell-based, unstimulated, primary screen (AID 1145); conditions: no forskolin, luminescence, 4.5 h, higher = more signal, called active from +8 up or from −8 down
# [5] = forskolin-driven CRE-LacZ activity in PC12 – cell-based, CRE-LacZ reporter, forskolin-stimulated, primary screen (AID 1146); conditions: luminescence, 4.5 h, higher = more signal, called active from +8 up or from −8 down;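 note: PC12 cells with 6xCRE LacZ reporter stimulated by forskolin 10 µM; beta-galactosidase reporter signal reflecting CREB driven transcription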
# [6] = target: Streptavidin (Streptomyces avidinii) (UniProt P22629); assay: compounds binding control protein streptavidin – biophysical, small-molecule microarray, 635/667 nm fluorescence, artefact control for SMM compound annotation, primary screen (AID 1147); conditions: higher = more signal;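 note: signal reflects streptavidin binding to arrayed compounds as a control protein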
# [7] = probe aInhba binding on compound microarray – biochemical, small-molecule microarray, 635/667 nm fluorescence, primary screen (AID 1148); conditions: higher = more signal;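 note: score merges 667nm spot fluorescence with signal-to-noise for antibody binding to printed compounds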
# [8] = target: Torsin-1A (Homo sapiens) (UniProt O14656); assay: TOR1A wild-type binding on microarray – cell lysate, small-molecule microarray, lysate, 635/667 nm, primary screen (AID 1149); conditions: COS7 hTOR1A-WT lysate, 635 nm fluorescence, higher = more signal
# [9] = target: Torsin-1A (Homo sapiens) (UniProt O14656); assay: torsin A mutant lysate binding on microarrays – cell lysate, small-molecule microarray, COS7 lysate, 635/667 nm fluorescence, primary screen (AID 1150); conditions: COS7 hTOR1A mutant lysate, 635 nm fluorescence, higher = more signal;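 note: score pools 667 nm emission and signal to noise measuring lysate protein binding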
# [10] = system: Sonic hedgehog protein (Shh); assay: Sonic hedgehog microarray binding compounds – biochemical, small-molecule microarray, 635/667 nm fluorescence, primary screen (AID 1151); conditions: 635 nm fluorescence, higher = more signal;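 note: Shh protein binding to compounds spotted on small-molecule microarray slides; score combines spot fluorescence intensity with signal-to-noise across triplicate slides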
# [11] = optical density shifts of acrAB sulA E. coli – strain DRC41, OD650, 48 h, E. coli filamentation inducer project, primary screen (AID 1152); conditions: higher = more signal, called active from +8 up or from −8 down;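 note: E. coli MC1000 strain DRC41 lacking acrAB efflux pump and sulA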
# [12] = probe aLefty1 binding on compound microarray – biochemical, small-molecule microarray, 635/667 nm fluorescence, primary screen (AID 1153); conditions: higher = more signal;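 note: score merges spot fluorescence with signal-to-noise ratio from the scanned slide images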
# [13] = plasmodial surface anion channel blockers, osmotic lysis – cell-based, P. falciparum Indochina, OD700, 1 h, primary screen (AID 1154); conditions: P. falciparum Indochina infected RBC osmotic lysis, higher = more signal, called active from +8 up or from −8 down
# [14] = plasmodial surface anion channel blockers, osmotic lysis – cell-based, P. falciparum Indochina, OD700, 2 h, primary screen (AID 1155);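 note: lysis reports solute entry through the parasite surface anion channel PSAC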; conditions: P. falciparum Indochina infected erythrocytes, higher = more signal, called active from +8 up or from −8 down
# [15] = changes in parasitized red cell lysis, either direction – P. falciparum Indochina, OD700, 3 h, PSAC antagonist project, primary screen (AID 1156); conditions: P. falciparum-infected erythrocytes, osmotic lysis, higher = more signal, called active from +8 up or from −8 down
# [16] = plasmodial surface anion channel blockers, osmotic lysis – cell-based, P. falciparum Indochina, OD700, 18 h, primary screen (AID 1157); conditions: P. falciparum Indochina infected erythrocytes, osmotic lysis OD700, 18 h; higher = more signal, called active from +8 up or from −8 down
# [17] = S6 kinase pathway phospho-S6 level changes – cell-based, A549, cytoblot, luminescence, serum-stimulated, primary screen (AID 1158); conditions: 5 h, higher = more signal;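 note: serum-stimulated A549 lung adenocarcinoma cells; signal is phosphorylated S6 detected by cytoblot immunostaining with HRP secondary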
# [18] = target: NADPH oxidase 2 (Homo sapiens) (UniProt P04839); assay: compounds shifting NOX2 Amplex Red fluorescence – cell-based, HEK293-NOX2, PMA-stimulated, NOX inhibitor project, primary screen (AID 1159); conditions: 45 min, higher = more signal, called active from +8 up or from −8 down; note: test concentration not given here
# [19] = target: NADPH oxidase 4 (Homo sapiens) (UniProt Q9NPH5); assay: compounds shifting NOX4 Amplex Red fluorescence – cell-based, HEK293-NOX4, tetracycline-induced, NOX inhibitor project, primary screen (AID 1160); conditions: HEK293-NOX4, Amplex Red H2O2 fluorescence, 45 min; higher = more signal, called active from +8 up or from −8 down
# [20] = target: NADPH oxidase 5 (Homo sapiens) (UniProt Q96PH1); assay: compounds shifting NOX5 Amplex Red fluorescence – cell-based, HEK293-NOX5, NOX inhibitor project, primary screen (AID 1161); conditions: HEK293-NOX5, ionomycin, 45 min, higher = more signal
# NADPH oxidase 5 (Homo sapiens), sequence (Q96PH1 whole entry, looked up): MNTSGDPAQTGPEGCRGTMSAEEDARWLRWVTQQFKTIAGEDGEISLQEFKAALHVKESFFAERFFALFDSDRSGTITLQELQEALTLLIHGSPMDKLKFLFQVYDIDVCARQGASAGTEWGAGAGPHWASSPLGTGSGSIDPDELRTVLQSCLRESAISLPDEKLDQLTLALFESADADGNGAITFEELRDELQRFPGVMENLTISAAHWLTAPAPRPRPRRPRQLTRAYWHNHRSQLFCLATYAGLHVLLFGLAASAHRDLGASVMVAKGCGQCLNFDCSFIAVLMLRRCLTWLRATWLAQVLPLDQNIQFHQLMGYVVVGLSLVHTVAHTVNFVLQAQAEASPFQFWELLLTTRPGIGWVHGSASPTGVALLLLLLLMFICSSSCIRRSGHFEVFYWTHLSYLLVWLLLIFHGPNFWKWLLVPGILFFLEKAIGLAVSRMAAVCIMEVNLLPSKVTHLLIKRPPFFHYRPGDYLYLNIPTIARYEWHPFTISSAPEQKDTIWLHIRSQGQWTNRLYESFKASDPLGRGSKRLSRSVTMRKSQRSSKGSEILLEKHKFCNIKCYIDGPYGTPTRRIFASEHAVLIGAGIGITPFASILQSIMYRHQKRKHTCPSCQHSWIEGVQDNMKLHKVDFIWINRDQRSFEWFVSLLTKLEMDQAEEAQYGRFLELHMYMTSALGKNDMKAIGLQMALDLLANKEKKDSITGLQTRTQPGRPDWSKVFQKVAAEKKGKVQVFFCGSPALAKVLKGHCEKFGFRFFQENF
# Torsin-1A (Homo sapiens), sequence (O14656 whole entry, looked up): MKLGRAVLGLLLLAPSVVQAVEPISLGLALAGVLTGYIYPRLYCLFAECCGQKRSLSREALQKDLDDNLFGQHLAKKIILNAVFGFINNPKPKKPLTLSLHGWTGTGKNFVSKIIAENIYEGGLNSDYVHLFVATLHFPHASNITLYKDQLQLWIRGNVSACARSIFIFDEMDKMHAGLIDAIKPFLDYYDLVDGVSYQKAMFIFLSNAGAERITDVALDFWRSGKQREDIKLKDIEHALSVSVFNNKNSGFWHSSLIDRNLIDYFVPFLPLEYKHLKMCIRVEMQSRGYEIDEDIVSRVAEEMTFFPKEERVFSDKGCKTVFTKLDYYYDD
# NADPH oxidase 2 (Homo sapiens), sequence (P04839 whole entry, looked up): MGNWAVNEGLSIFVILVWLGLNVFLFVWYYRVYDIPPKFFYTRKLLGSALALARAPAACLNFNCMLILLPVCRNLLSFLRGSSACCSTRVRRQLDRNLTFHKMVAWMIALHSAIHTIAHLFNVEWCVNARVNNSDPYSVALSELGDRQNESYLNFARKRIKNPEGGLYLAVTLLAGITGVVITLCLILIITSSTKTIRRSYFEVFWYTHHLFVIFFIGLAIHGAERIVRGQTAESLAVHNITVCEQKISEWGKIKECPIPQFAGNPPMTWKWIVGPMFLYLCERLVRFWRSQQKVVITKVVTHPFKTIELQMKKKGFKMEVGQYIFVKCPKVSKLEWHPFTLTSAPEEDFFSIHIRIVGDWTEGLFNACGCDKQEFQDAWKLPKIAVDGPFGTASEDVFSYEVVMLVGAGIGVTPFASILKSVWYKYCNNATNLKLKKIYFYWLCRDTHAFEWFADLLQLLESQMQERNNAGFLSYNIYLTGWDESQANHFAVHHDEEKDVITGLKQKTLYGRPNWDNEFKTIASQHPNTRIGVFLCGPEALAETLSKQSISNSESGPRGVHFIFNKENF
# Streptavidin (Streptomyces avidinii), sequence (P22629 whole entry, looked up): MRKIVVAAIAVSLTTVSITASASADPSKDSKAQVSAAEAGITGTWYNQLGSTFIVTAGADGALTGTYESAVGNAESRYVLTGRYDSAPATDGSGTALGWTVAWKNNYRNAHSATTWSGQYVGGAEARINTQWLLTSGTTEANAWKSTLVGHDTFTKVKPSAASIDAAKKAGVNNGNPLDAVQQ
# NADPH oxidase 4 (Homo sapiens), sequence (Q9NPH5 whole entry, looked up): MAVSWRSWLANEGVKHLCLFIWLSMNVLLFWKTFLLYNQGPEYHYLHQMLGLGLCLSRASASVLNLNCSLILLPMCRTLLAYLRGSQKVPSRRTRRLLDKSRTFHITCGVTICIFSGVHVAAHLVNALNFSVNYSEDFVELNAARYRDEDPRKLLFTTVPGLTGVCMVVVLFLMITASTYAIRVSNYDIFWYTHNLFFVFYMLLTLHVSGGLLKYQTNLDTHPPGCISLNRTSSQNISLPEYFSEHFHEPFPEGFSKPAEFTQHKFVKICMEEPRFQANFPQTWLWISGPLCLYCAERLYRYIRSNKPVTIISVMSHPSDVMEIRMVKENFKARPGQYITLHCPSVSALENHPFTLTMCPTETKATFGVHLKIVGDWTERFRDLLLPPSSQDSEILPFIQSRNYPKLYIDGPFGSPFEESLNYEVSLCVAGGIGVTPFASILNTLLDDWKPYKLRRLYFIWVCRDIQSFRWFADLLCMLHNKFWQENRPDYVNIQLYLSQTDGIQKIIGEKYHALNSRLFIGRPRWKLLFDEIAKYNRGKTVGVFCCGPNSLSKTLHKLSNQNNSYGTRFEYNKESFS
Compound,composite z-score [1],z-score [2],z-score [3],z-score [4],z-score [5],composite z-score [6],composite z-score [7],composite z-score [8],composite z-score [9],composite z-score [10],z-score [11],composite z-score [12],z-score [13],z-score [14],z-score [15],z-score [16],z-score [17],z-score [18],z-score [19],z-score [20]
COC(=O)C(CC#Cc1ccc2c(c1)[C@]1(C(=O)N2)[C@H](C(=O)N2CCc3cc(OC)c(OC)cc3C2)[C@H]2C(=O)O[C@H](c3ccccc3)[C@H](c3ccccc3)N2[C@@H]1c1ccccc1OCCO)C(=O)OC,0.345,-2.91 (inactive),-0.375 (inactive),-0.168 (inactive),0.214 (inactive),1,0.0561,0.885,1.15,1.99,0.113 (inactive),0.0429,2.85 (inactive),1.76 (inactive),0.848 (inactive),1.08 (inactive),-0.416,2.02 (inactive),0.405 (inactive),1.9
COC(=O)[C@]1(CCC(=O)OC(C)(C)C)N=C(c2ccc(OCCCO)cc2)O[C@@H]1c1ccccc1N=[N+]=[N-],0.827,-2.64 (inactive),-0.192 (inactive),0.834 (inactive),0.154 (inactive),-0.0444,-0.0658,0.154,0.0612,0.886,-0.725 (inactive),0.0591,30.9 (active),25.9 (active),1.64 (inactive),5.32 (inactive),-0.328,-1.41 (inactive),-0.601 (inactive),-2.4
COCCOC(=O)N1C(=O)[C@@]2(c3cc(C#CCC(C(=O)OC)C(=O)OC)ccc31)[C@H](C(=O)Nc1nc3ccccc3s1)[C@H]1C(=O)O[C@H](c3ccccc3)[C@H](c3ccccc3)N1[C@@H]2c1ccc(OCCO)cc1,0.555,-0.835 (inactive),-0.00208 (inactive),1.71 (inactive),0.323 (inactive),0.532,0.79,1.07,0.596,2.23,0.836 (inactive),0.529,5.5 (inactive),1.77 (inactive),0.832 (inactive),1.39 (inactive),-0.265,1.75 (inactive),1.03 (inactive),1.33
CC(C)N1C(=O)c2ccccc2[C@](C)(C(=O)NCC(F)(F)F)[C@@H]1c1ccc(CO)cc1,-0.218,-0.167 (inactive),0.633 (inactive),0.414 (inactive),-0.0278 (inactive),-0.913,0.0516,-0.978,0.33,-0.982,0.481 (inactive),0.402,0.834 (inactive),-0.0162 (inactive),-0.377 (inactive),-0.16 (inactive),0.0308,0.91 (inactive),0.89 (inactive),0.783
C=C1C(=O)C=C2CN(C(=O)c3ccccc3)[C@@](Cc3ccc(OC)cc3)(C(=O)OC)[C@@H]12,0.458,-3.68 (inactive),0.249 (inactive),0.387 (inactive),0.2 (inactive),1.72,0.863,0.124,0.319,0.193,-1.79 (inactive),1.46,2.02 (inactive),0.368 (inactive),0.218 (inactive),1.23 (inactive),-0.0615,0.427 (inactive),1.1 (inactive),2.68
